Experimental data taken from the supplement of paper PMC7261846.
± gives the uncertainty stated by the source.

Tested on: Candida albicans SNY425 biofilm
Experiment: biofilm OD600 with compound plus antifungal (OD600 (absorbance)); higher = more biofilm remaining
[1] = assay detail: disruption of 24-h mature biofilm (compound + antifungal for a second 24 h)
[2] = assay detail: sustained inhibition (compound + antifungal during 90-min adherence and 24-h growth)

Structure (SMILES) | biofilm OD600 [1] | biofilm OD600 [2]
CCCC[C@@H](C=O)NC(=O)[C@H](CC(C)C)NC(=O)OCc1ccccc1 [Calpeptin] + C[C@@H]1[C@H](O)[C@@H](C)/C=C/C=C/C=C/C=C/C=C/C=C/C=C/[C@H](O[C@@H]2O[C@H](C)[C@@H](O)[C@H](N)[C@@H]2O)C[C@@H]2O[C@](O)(C[C@@H](O)C[C@@H](O)[C@H](O)CC[C@@H](O)C[C@@H](O)CC(=O)O[C@H]1C)C[C@H](O)[C@H]2C(=O)O [amphotericin B] (first compound 12.5 µM) | 0.266 ± 0.0066 | 0.189 ± 0.01
NC(=O)c1cccc(-c2cccc(OC(=O)NC3CCCCC3)c2)c1 + CC[C@H](C)C[C@H](C)CCCCCCCCC(=O)N[C@H]1C[C@@H](O)[C@@H](NCCN)NC(=O)[C@@H]2[C@@H](O)CCN2C(=O)[C@H]([C@H](O)CCN)NC(=O)[C@H]([C@H](O)[C@@H](O)c2ccc(O)cc2)NC(=O)[C@@H]2C[C@@H](O)CN2C(=O)[C@H]([C@@H](C)O)NC1=O [caspofungin] (first compound 12.5 µM) | 0.283 ± 0.011 | 0.171 ± 0.0069
CCCCCCCCCC(=O)N[C@@H](CCCN=C(N)N)C(=O)N[C@H](C(=O)N[C@@H](CCCCN)C(=O)N[C@@H](CCCN=C(N)N)C(=O)CCl)C(C)C + CC[C@H](C)C[C@H](C)CCCCCCCCC(=O)N[C@H]1C[C@@H](O)[C@@H](NCCN)NC(=O)[C@@H]2[C@@H](O)CCN2C(=O)[C@H]([C@H](O)CCN)NC(=O)[C@H]([C@H](O)[C@@H](O)c2ccc(O)cc2)NC(=O)[C@@H]2C[C@@H](O)CN2C(=O)[C@H]([C@@H](C)O)NC1=O [caspofungin] (first compound 4 µM) | 0.18 ± 0.013 | 0.141 ± 0.018
